In PubChem BioAssay (NCATS):
Records with an inconclusive call do not appear. Active and inactive are the calls of the source. Calls follow the shape of the dose curve; as a rule, active = well fitted inhibition curve with a large enough effect; inconclusive = small, poorly fitted or top-dose-only effect; inactive = flat fitted curve, though single readings scatter.

Columns and labels:
HEK293 = test: Cytotoxic Profiling of Annotated Libraries Using Quantitative High-Throughput Screening (AID 1296008); settings: Five cell lines viability, CellTiter-Glo ATP luminescence, 48-72 h; max response: stronger effect = lower value; as to max response: % is scaled to controls: 0 for no effect and ±100 for the full control effect
In short: (§1)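 Compounds were pin-transferred onto cells and incubated 48 or 72 hr at 37 degree Celsius, 95% humidity. CellTiter-Glo was added, plates sat 10 min at room temperature, then ATP-coupled luminescence was imaged as the viability read-out.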

HaCat [1] = test: as above; settings: Five cell lines viability, CellTiter-Glo ATP luminescence, 48-72 h; max response: stronger effect = lower value
In short: as §1

KB-3-1 = test: as above; settings: Five cell lines viability, CellTiter-Glo ATP luminescence, 48-72 h; max response: stronger effect = lower value
In short: as §1

NIH3T3 = test: as above; settings: Five cell lines viability, CellTiter-Glo ATP luminescence, 48-72 h; max response: stronger effect = lower value
In short: as §1

HACAT [2] = test: qHTS assay to identify novel small-molecules to repurpose for Merkel cell carcinoma treatment (AID 1296009); settings: MCC and control cell lines, CellTiter-Glo viability, 72 h; at 44.8 µM (top of the series) unless noted
In short: (§2)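 Luminescence from CellTiter-Glo, read 10 min after addition at room temperature, reported viability following a 72 hr, 37 degree celsius treatment with NPC or MIPE compounds in titration; values normalized to plate controls.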

HEK293T = test: as above; settings: MCC and control cell lines, CellTiter-Glo viability, 72 h; series mostly up to 44.8 µM
In short: as §2
Also: nearly all actives have a fitted effect of over 60% in size.

O=C(O)CCc1cc2ccoc2cc1O[C@@H]1O[C@H](CO[C@@H]2OC[C@](O)(CO)[C@H]2O)[C@@H](O)[C@H](O)[C@H]1O
inactive: outcome (HEK293) | outcome (HaCat [1]) | max response (KB-3-1) 9.81% | max response (NIH3T3) -2.27% | outcome (HACAT [2]) inactive [at 17.4 µM] | Potency (HEK293T)

COC(=O)C[C@@H]1C(C(=O)O)=CO[C@@H](O[C@@H]2O[C@H](CO)[C@@H](O)[C@H](O)[C@H]2O)/C1=C\COC(=O)/C=C\c1ccccc1
inactive: outcome (HEK293) | outcome (HaCat [1]) | max response (KB-3-1) -0.0915% | max response (NIH3T3) -14.1% | outcome (HACAT [2]) inactive [at 17.4 µM] | Potency (HEK293T)

CC1CCC2(NC1)OC1C(=O)C3C4CCC5CC(O[C@@H]6O[C@H](CO)[C@@H](O)[C@H](O)[C@H]6O[C@@H]6O[C@@H](C)[C@H](O)[C@@H](O)[C@H]6O)CCC5(C)C4CCC3(C)C1C2C (some centres not stated)
inactive: outcome (HEK293) | outcome (HaCat [1]) | max response (KB-3-1) -4.49% | max response (NIH3T3) -2.88% | outcome (HACAT [2]) inactive [at 17.4 µM] | Potency (HEK293T)

CC1=C(C)C(=O)OC(C(C)C2C(O)CC3C4C5OC5C5(O)CC(OC6OC(CO)C(O)C(O)C6O)CC(O)C5(C)C4CCC32C)C1 (configuration not stated)
inactive: outcome (HEK293) | outcome (HaCat [1]) | max response (KB-3-1) 0.502% | max response (NIH3T3) -0.676% | outcome (HACAT [2]) inactive [at 17.4 µM] | Potency (HEK293T)

CC1CCC2(C(=O)OC3OC(CO)C(O)C(O)C3O)CCC3(C)C(=CCC4C5(C)CC(O)C(O)C(C)(C(=O)O)C5CCC43C)C2C1(C)O (configuration not stated)
inactive: outcome (HEK293) | outcome (HaCat [1]) | max response (KB-3-1) 1.03% | outcome (NIH3T3) | outcome (HACAT [2]) inactive [at 17.4 µM] | Potency (HEK293T)

CC1=C2C3OC(=O)C(C)C3(O)CCC2(C)CCC1=O (configuration not stated)
inactive: outcome (HEK293) | outcome (HaCat [1]) | outcome (KB-3-1) | outcome (NIH3T3) | outcome (HACAT [2]) | Potency (HEK293T)

CC(=O)N1c2ccccc2C2(O)CC3C(=O)NC(CC(C)C)C(=O)N3C12 (configuration not stated)
inactive: outcome (HEK293) | outcome (HaCat [1]) | max response (KB-3-1) 2.12% | max response (NIH3T3) 1.77% | outcome (HACAT [2]) | Potency (HEK293T)

C(#Cc1cccc(CN2CCOCC2)c1)CCN1CCCCC1
inactive: outcome (HEK293) | outcome (HaCat [1]) | max response (KB-3-1) 2.31% | max response (NIH3T3) 1.81% | outcome (HACAT [2]) | Potency (HEK293T)

CC(=O)NC(CCC(=O)O)C(=O)NCCc1ccc(O)cc1 (configuration not stated)
inactive: outcome (HEK293) | outcome (HaCat [1]) | outcome (KB-3-1) | outcome (NIH3T3) | outcome (HACAT [2]) | Potency (HEK293T)

Cc1nn(C)c(COc2ccc(N3CCN(S(=O)(=O)N(C)C)CC3)cc2)c1-c1cccc2c(CCCOc3cccc4ccccc34)c(C(=O)O)n(CCN3CCOCC3)c12
inactive: outcome (HEK293) | outcome (HaCat [1]) | max response (KB-3-1) 3.5% | max response (NIH3T3) -0.0408% | outcome (HACAT [2]) | Potency (HEK293T)

C[C@H]1[C@H](C)CC[C@]2(C(=O)O)CC[C@]3(C)C(=CC[C@@H]4[C@@]5(C)C[C@@H](O)[C@H](O)[C@@](C)(CO)[C@@H]5CC[C@]43C)[C@H]12
inactive: outcome (HEK293) | outcome (HaCat [1]) | outcome (KB-3-1) | max response (NIH3T3) 4.85% | outcome (HACAT [2]) | Potency (HEK293T)

CC1(C)CC[C@]2(C(=O)O[C@@H]3O[C@H](CO)[C@@H](O)[C@H](O)[C@H]3O)CC[C@]3(C)C(=CCC4[C@@]5(C)C[C@@H](O)[C@H](O)[C@@](C)(CO)C5CC[C@]43C)C2C1 (some centres not stated)
inactive: outcome (HEK293) | outcome (HaCat [1]) | outcome (KB-3-1) | max response (NIH3T3) -1.65% | outcome (HACAT [2]) inactive [at 17.4 µM] | Potency (HEK293T)

CCC[C@@H]1C[C@@H](C(=O)N[C@@H]([C@H]2O[C@H](SC)[C@H](O)[C@@H](O)[C@@H]2O)[C@@H](C)O)N(C)C1
inactive: outcome (HEK293) | outcome (HaCat [1]) | outcome (KB-3-1) | outcome (NIH3T3) | outcome (HACAT [2]) | Potency (HEK293T)

COc1c(C)c2c(c(O)c1C/C=C(\C)CC/C=C(\C)CCC(=O)O)C(=O)OC2
inactive: outcome (HEK293) | outcome (HaCat [1]) | outcome (KB-3-1) | max response (NIH3T3) 0.0064% | outcome (HACAT [2]) | Potency (HEK293T)

CC(=O)O[C@@H]1C[C@]2(C)[C@@]3(CCC4[C@@]5(C)CC[C@H](O[C@@H]6O[C@H](C(=O)O)[C@@H](O)[C@H](O[C@@H]7O[C@H](CO)[C@H](O)[C@H](O)[C@H]7O[C@@H]7O[C@@H](C)[C@H](O)[C@@H](O)[C@H]7O[C@@H]7OC[C@](O)(CO)[C@H]7O)[C@H]6O[C@@H]6O[C@H](CO)[C@H](O)[C@H](O)[C@H]6O)C(C)(C)C5CC[C@]42C)O[C@@H](O)[C@]12C3CC(C)(C)[C@@H](OC(=O)/C=C/c1ccc(O)c(O)c1)[C@@H]2OC(=O)/C=C/c1ccccc1 (some centres not stated)
inactive: outcome (HEK293) | outcome (HaCat [1]) | outcome (KB-3-1) | outcome (NIH3T3) | outcome (HACAT [2]) inactive [at 9.27 µM] | outcome (HEK293T) inactive [at 9.27 µM]

CCNC(=O)CCC/C=C\C[C@@H]1[C@@H](/C=C/C(O)CCc2ccccc2)[C@@H](O)C[C@@H]1O (some centres not stated)
inactive: outcome (HEK293) | outcome (HaCat [1]) | max response (KB-3-1) 9.15% | outcome (NIH3T3) | outcome (HACAT [2]) | Potency (HEK293T)

CCc1cc2c(=O)c(-c3nc4ccccc4s3)coc2c(CN2CCCCC2)c1O
inactive: outcome (HEK293) | outcome (HaCat [1]) | max response (KB-3-1) -10.9% | max response (NIH3T3) 2.93% | outcome (HACAT [2]) inactive [at 17.4 µM] | Potency (HEK293T)
